Reference: publication PMC5540273 (PLoS ONE, 2017)

Test system: T1, NIM1
T1 construct: gene MGC42105
Settings: concentration: 1 μM,replicates: in singlicate; n = 1
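Note: KINOMEscan kinase panel screen.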

| Structure (SMILES) | %Inh [%] |
| --- | --- |
| O=C(NCCNc1ccnc(NCc2ccc(F)cc2)n1)c1cc2ccccc2s1 [GSK1379944] | 0 |
| Cl.Cl.NC[C@H](CC1CCCCC1)NC(=O)c1cc(Br)c(-c2ccnc3[nH]ccc23)s1 [GSK1581427] | 22 |
| Cc1ccc2c(-c3ccncc3)c(-c3ccc(F)cc3)nn2c1.Cl [GW461484] | 13 |
| CC(C)N1C(=O)Cc2cc(Nc3ncc(C(F)(F)F)c(NCc4cccc(S(C)(=O)=O)c4)n3)ccc21 | 51 |
| CN(C)CC(O)COc1ccc(Nc2nccc(-c3cnn4nc(N5CCOCC5)ccc34)n2)cc1 (centres unmarked) [GW767488] | 51 |
| COc1ccc(C[C@@H](CN)NC(=O)c2cc(Br)c(-c3ccnc4[nH]ccc34)s2)cc1.Cl.Cl [GSK1389063] | 13 |
| C[C@@H](Oc1cc(-c2cnn(C3CCNCC3)c2)cnc1N)c1c(Cl)ccc(F)c1Cl | 8 |
| CCN(CC)CCCCNc1ncc2cc(-c3c(Cl)cccc3Cl)c(NC(=O)NC(C)(C)C)nc2n1 | 6 |
| C[C@H]1Oc2cc(cnc2N)-c2c(nn(C)c2C#N)CN(C)C(=O)c2ccc(F)cc21 | 0 |
| CCN(CC)CCOc1ccc(Nc2ncc3cc(-c4c(Cl)cccc4Cl)c(=O)n(C)c3n2)cc1 [SB-601273] | 96.4 |
| Cl.Cl.NC[C@H](Cc1ccc(C(F)(F)F)cc1)NC(=O)c1cc(Br)c(-c2ccnc3[nH]ccc23)s1 [GSK1487252] | 4 |
| C[C@@H]1CCN(C(=O)CC#N)C[C@@H]1N(C)c1ncnc2[nH]ccc12 | 7 |
| Cc1n[nH]c2ccc(-c3cc(OC[C@@H](N)Cc4ccccc4)cnc3-c3ccoc3)cc12.O=C(O)C(F)(F)F.O=C(O)C(F)(F)F [GSK507358] | 20 |
| CN(C)CCOc1ccc(-c2cc(-c3c[nH]nc3-c3ccccn3)ccn2)cc1 [GW835314] | 10 |
| CCn1c(-c2nonc2N)nc2c(C#CC(C)(C)O)nc(OCCN)cc21.Cl.Cl [GSK902056] | 10 |
| Nc1nc(Nc2ccccc2)cc(-c2ccc3c(N)n[nH]c3c2)n1 [GSK2225749] | 15 |
| Cc1ccc(-n2nc(C(C)(C)C)cc2NC(=O)Nc2ccc(OCCN3CCOCC3)c3ccccc23)cc1 [GW839464] | 0 |
| Cc1cc(C(=O)Nc2ccc(Oc3ccc4nc(NC(=O)C5CC5)cn4n3)cc2)nn1-c1ccccc1 | 0 |
| O=C(NCCCN1CCOC1=O)c1cnc(NCc2cc(Cl)ccc2Cl)nc1NC1CCCC1 | 2 |
| CC(C)Nc1cc(-c2ccc3c(N)n[nH]c3c2)nc(N)n1 [GSK2221681] | 0 |
| CNC(=O)c1ccccc1Sc1ccc2c(/C=C/c3ccccn3)n[nH]c2c1 | 8 |
| NC(=O)c1cc(-c2ccccc2)cc2c(C3CCNCC3)c[nH]c12 [GSK301362] | 15 |
| Cl.Cl.Nc1nc(-c2ccc3c(N)n[nH]c3c2)cc(N2CCCC(NC(=O)c3ccccc3)C2)n1 (centres unmarked) [GSK2286775] | 2 |
| Cl.Oc1cc(-c2nc(-c3ccccc3)[nH]c2-c2ccncc2)ccc1Cl [SB-386023] | 0 |
| Cc1cc2cn[nH]c2cc1-c1cccc2c(N)c(C(N)=O)nnc12 | 27 |
| Cc1occc1-c1nc(N)c(OC[C@@H](N)Cc2c[nH]c3ccccc23)cc1-c1cc2c(C)n[nH]c2cn1 [GSK1660450] | 74 |
| C=CC(=O)Nc1cc2c(Nc3ccc(F)c(Cl)c3)ncnc2cc1OCCCN1CCOCC1 [GW781483] | 36 |

Test system: NLK
Settings: concentration: 1 μM,replicates: in singlicate; n = 1

| Structure (SMILES) | %Inh [%] |
| --- | --- |
| O=C(NCCNc1ccnc(NCc2ccc(F)cc2)n1)c1cc2ccccc2s1 [GSK1379944] | 88 |
| Cl.Cl.NC[C@H](CC1CCCCC1)NC(=O)c1cc(Br)c(-c2ccnc3[nH]ccc23)s1 [GSK1581427] | 0 |
| Cc1ccc2c(-c3ccncc3)c(-c3ccc(F)cc3)nn2c1.Cl [GW461484] | 91.3 |
| CC(C)N1C(=O)Cc2cc(Nc3ncc(C(F)(F)F)c(NCc4cccc(S(C)(=O)=O)c4)n3)ccc21 | 0 |
| CN(C)CC(O)COc1ccc(Nc2nccc(-c3cnn4nc(N5CCOCC5)ccc34)n2)cc1 (centres unmarked) [GW767488] | 11 |
| COc1ccc(C[C@@H](CN)NC(=O)c2cc(Br)c(-c3ccnc4[nH]ccc34)s2)cc1.Cl.Cl [GSK1389063] | 0 |
| C[C@@H](Oc1cc(-c2cnn(C3CCNCC3)c2)cnc1N)c1c(Cl)ccc(F)c1Cl | 0 |
| CCN(CC)CCCCNc1ncc2cc(-c3c(Cl)cccc3Cl)c(NC(=O)NC(C)(C)C)nc2n1 | 81 |
| C[C@H]1Oc2cc(cnc2N)-c2c(nn(C)c2C#N)CN(C)C(=O)c2ccc(F)cc21 | 5 |
| CCN(CC)CCOc1ccc(Nc2ncc3cc(-c4c(Cl)cccc4Cl)c(=O)n(C)c3n2)cc1 [SB-601273] | 99.3 |
| Cl.Cl.NC[C@H](Cc1ccc(C(F)(F)F)cc1)NC(=O)c1cc(Br)c(-c2ccnc3[nH]ccc23)s1 [GSK1487252] | 0 |
| C[C@@H]1CCN(C(=O)CC#N)C[C@@H]1N(C)c1ncnc2[nH]ccc12 | 12 |
| Cc1n[nH]c2ccc(-c3cc(OC[C@@H](N)Cc4ccccc4)cnc3-c3ccoc3)cc12.O=C(O)C(F)(F)F.O=C(O)C(F)(F)F [GSK507358] | 3 |
| CN(C)CCOc1ccc(-c2cc(-c3c[nH]nc3-c3ccccn3)ccn2)cc1 [GW835314] | 0 |
| CCn1c(-c2nonc2N)nc2c(C#CC(C)(C)O)nc(OCCN)cc21.Cl.Cl [GSK902056] | 0 |
| Nc1nc(Nc2ccccc2)cc(-c2ccc3c(N)n[nH]c3c2)n1 [GSK2225749] | 3 |
| Cc1cc(C(=O)Nc2ccc(Oc3ccc4nc(NC(=O)C5CC5)cn4n3)cc2)nn1-c1ccccc1 | 2 |
| O=C(NCCCN1CCOC1=O)c1cnc(NCc2cc(Cl)ccc2Cl)nc1NC1CCCC1 | 17 |
| CC(C)Nc1cc(-c2ccc3c(N)n[nH]c3c2)nc(N)n1 [GSK2221681] | 0 |
| CNC(=O)c1ccccc1Sc1ccc2c(/C=C/c3ccccn3)n[nH]c2c1 | 100 |
| NC(=O)c1cc(-c2ccccc2)cc2c(C3CCNCC3)c[nH]c12 [GSK301362] | 28 |
| Cl.Cl.Nc1nc(-c2ccc3c(N)n[nH]c3c2)cc(N2CCCC(NC(=O)c3ccccc3)C2)n1 (centres unmarked) [GSK2286775] | 13 |
| Cl.Oc1cc(-c2nc(-c3ccccc3)[nH]c2-c2ccncc2)ccc1Cl [SB-386023] | 90 |
| Cc1cc2cn[nH]c2cc1-c1cccc2c(N)c(C(N)=O)nnc12 | 0 |
| Cc1occc1-c1nc(N)c(OC[C@@H](N)Cc2c[nH]c3ccccc23)cc1-c1cc2c(C)n[nH]c2cn1 [GSK1660450] | 17 |
| C=CC(=O)Nc1cc2c(Nc3ccc(F)c(Cl)c3)ncnc2cc1OCCCN1CCOCC1 [GW781483] | 0 |
